The values that follow come from PubChem BioAssay (EPA / NIEHS).

Molecules are shown by their SMILES. Where “and” joins values, the source holds several entries; their conditions need not be identical. Identical values can stand only once. Inconclusive results are not listed. The source holds several records for some structures; these can differ, active in one and inactive in another. Calls of active or inactive are those of the source. The calls were made as follows: active = hit-call score of the fitted dose curve at least 0.9, where 1 is the maximum; inconclusive = response in the unintended direction; inactive = score below 0.9.

For test [1], the target named is human Protein Tyrosine Phosphatase Non-receptor Type 1 (PTPN1), PTPN1 (gene 5770) (UniProt P18031). In words: NVS_ENZ_hPTPN1: NovaScreen (NVS) Enzymatic Assay for human Protein Tyrosine Phosphatase Non-receptor Type 1 (PTPN1) (AID 2283201). Summed up:
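Chemicals were first tested in duplicate at 25 uM, and those passing threshold went on to singleton concentration series topping at 50 uM. Recombinant enzyme, specific substrate, product separated by mobility shift, fluorescence read at 1.33 h; activity loss relative to DMSO.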

In test [2] the target is Tyrosine-protein phosphatase non-receptor type 11 (Homo sapiens) (UniProt Q06124). In words: NVS_ENZ_hPTPN11: NovaScreen (NVS) Enzymatic Assay for human Protein Tyrosine Phosphatase Non-receptor Type 11 (PTPN11) (AID 2283202). The method in brief: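 Compounds first tested in duplicate at 25 uM; those reaching ~30% inhibition rerun in singleton concentration-response, top 50 uM. Phosphatase activity measured after 0.5 h by fluorescence with mobility-shift separation, relative to DMSO.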

The target in test [3] is Tyrosine-protein phosphatase non-receptor type 12 (Homo sapiens) (UniProt Q05209). The test is described as follows: NVS_ENZ_hPTPN12: NovaScreen (NVS) Enzymatic Assay for human Protein Tyrosine Phosphatase Non-receptor Type 12 (PTPN12) (AID 2283204). Summed up: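 Single-concentration duplicates (25 uM) preceded singleton concentration-response up to 50 uM for chemicals passing threshold. Cell-free recombinant PTPN12 activity was read 1.33 h after dosing via fluorescence after mobility-shift separation; loss of signal versus DMSO.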

Test [4] addresses Tyrosine-protein phosphatase non-receptor type 13 (Homo sapiens) (UniProt Q12923). In words: NVS_ENZ_hPTPN13: NovaScreen (NVS) Enzymatic Assay for human Protein Tyrosine Phosphatase Non-receptor Type 13 (PTPN13) (AID 2283205). Summed up:
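Screened first at a single 25 uM in duplicate; compounds passing the threshold (e.g. 30% inhibition) were rerun in concentration series, top 50 uM. Recombinant enzyme, fluorescent substrate, mobility-shift separation, 0.5 h read. Data fitted as inhibition relative to DMSO.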

Test [5] concerns the target Tyrosine-protein phosphatase non-receptor type 14 (Homo sapiens) (UniProt Q15678). The test is described as follows: NVS_ENZ_hPTPN14: NovaScreen (NVS) Enzymatic Assay for human Protein Tyrosine Phosphatase Non-receptor Type 14 (PTPN14) (AID 2283206). Summed up: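 Fluorescent substrate turnover by recombinant human PTPN14 was measured 0.5 h after compound addition, with substrate and product separated by mobility shift. Single-point screening at 25 uM, then concentration-response up to 50 uM for chemicals meeting threshold (e.g., 30% inhibition).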

Test [6] addresses human Protein Tyrosine Phosphatase Non-receptor Type 4 (PTPN4), PTPN4 (gene 5775) (UniProt P29074). In words: NVS_ENZ_hPTPN4: NovaScreen (NVS) Enzymatic Assay for human Protein Tyrosine Phosphatase Non-receptor Type 4 (PTPN4) (AID 2283208). The method in brief: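 Screened in duplicate at 25 uM, with hits then titrated to a top concentration of 50 uM. Recombinant Sf9-derived PTPN4 turnover was read by fluorescence with electrophoretic separation, 1.33 h after compound addition. DMSO served as baseline.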

Test [7] concerns the target human Protein Tyrosine Phosphatase Non-receptor Type 9 (PTPN9), PTPN9 (gene 5780) (UniProt P43378). The test is described as follows: NVS_ENZ_hPTPN9: NovaScreen (NVS) Enzymatic Assay for human Protein Tyrosine Phosphatase Non-receptor Type 9 (PTPN9) (AID 2283209). The method in brief: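 Sf9-expressed enzyme in a cell-free assay, fluorescence read 1.33 h after dosing with mobility-shift separation of substrate and product. Tested at 25 uM in duplicate, then up to 50 uM; signal loss versus DMSO.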

Test [8] addresses human Protein Tyrosine Phosphatase Non-receptor Type 6 (PTPN6), PTPN6 (gene 5777) (UniProt P29350). The test is described as follows: NVS_ENZ_hPTPN6: NovaScreen (NVS) Enzymatic Assay for human Protein Tyrosine Phosphatase Non-receptor Type 6 (PTPN6) (AID 2283210). The method in brief: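 Recombinant human PTPN6 from SF9 cells, enzyme activity followed by fluorescence after mobility-shift separation of substrate and product at 1.33 h. Chemicals first tested at a single 25 uM in duplicate, then confirmed across concentration series; loss of signal relative to DMSO.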

The target in test [9] is human Protein Tyrosine Phosphatase Receptor Type B (PTPRB), PTPRB (gene 5787) (UniProt P23467). The test is described as follows: NVS_ENZ_hPTPRB: NovaScreen (NVS) Enzymatic Assay for human Protein Tyrosine Phosphatase Receptor Type B (PTPRB) (AID 2283211). Summed up: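 Recombinant human PTPRB with a fluorescent substrate, product separated by electrophoretic mobility shift; read 1 h after dosing. Primary screen in duplicate at 25 uM; actives then retested in concentration series; loss of signal versus DMSO.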

For test [10], the target named is human Protein Tyrosine Phosphatase Receptor Type F (PTPRF), PTPRF (gene 5792) (UniProt P10586). The test is described as follows: NVS_ENZ_hPTPRF: NovaScreen (NVS) Enzymatic Assay for human Protein Tyrosine Phosphatase Receptor Type F (PTPRF) (AID 2283213). Summed up:
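Cell-free fluorescence enzyme assay with recombinant protein and substrate; product separated by electrophoretic mobility shift. Read 1 h after dosing, single 25 uM duplicate screen, then concentration-response up to 50 uM; loss of signal vs DMSO.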

Test [11] has as its target human Protein Tyrosine Phosphatase Receptor Type M (PTPRM), PTPRM (gene 5797) (UniProt P28827). The test is described as follows: NVS_ENZ_hPTPRM: NovaScreen (NVS) Enzymatic Assay for human Protein Tyrosine Phosphatase Receptor Type M (PTPRM) (AID 2283215). The method in brief:
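Read-out is fluorescence after electrophoretic separation of substrate and product, taken 1.33 h post-dosing with recombinant enzyme. Compounds screened at 25 uM in duplicate, then concentration series for actives; activity as signal loss relative to DMSO.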

The target of test [12] is human Sirtuin 2 (SIRT2), SIRT2 (gene 22933) (UniProt Q8IXJ6). The test is described as follows: NVS_ENZ_hSIRT2: NovaScreen (NVS) Enzymatic Assay for human Sirtuin 2 (SIRT2) (AID 2283217). The method in brief:
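Single-point duplicate screen at 25 uM, then concentration-response (max 50 uM) for chemicals passing threshold. Enzyme activity of recombinant human SIRT2 measured after 1 hr by fluorescence with mobility-shift separation of product; DMSO baseline.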

Test [13] concerns the target human Sirtuin 1 (SIRT1), SIRT1 (gene 23411) (UniProt Q96EB6). The test is described as follows: NVS_ENZ_hSIRT1: NovaScreen (NVS) Enzymatic Assay for human Sirtuin 1 (SIRT1) (AID 2283219). The method in brief: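 Cell-free recombinant SIRT1 with a fluorescent substrate; substrate and product separated by electrophoretic mobility shift and read by fluorescence intensity, 1 h after dosing. Primary screen at 25 uM in duplicate; hits re-run in concentration-response up to 50 uM, relative to DMSO.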

Test [14] concerns the target human Sirtuin 3 (SIRT3), SIRT3 (gene 23410) (UniProt Q9NTG7). In words: NVS_ENZ_hSIRT3: NovaScreen (NVS) Enzymatic Assay for human Sirtuin 3 (SIRT3) (AID 2283222). Summed up: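 Cell-free enzyme assay with recombinant protein and fluorescent substrate, product separated by electrophoretic mobility shift; read 1 hour after dosing. Screened in duplicate at 25 uM, then singleton concentration-response up to 50 uM; loss of signal versus DMSO.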

Test [15] addresses rabbit Imidazoline 2 Central (I2C), CKB (gene 100009085) (UniProt P00567). The test is described as follows: NVS_ENZ_rabI2C: NovaScreen (NVS) Enzymatic Assay for rabbit Imidazoline 2 Central (I2C) (AID 2283228). Summed up:
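Rabbit brain membranes, cell-free; readout by filter-based scintillation counting 1.5 hours after dosing, loss of signal vs DMSO. Initial duplicate test at 25 uM, then concentration-response with 50 uM top concentration.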

Test [16] addresses human Vascular Endothelial Growth Factor Receptor 3 (VEGFR3), FLT4 (gene 2324) (UniProt P35916). In words: NVS_ENZ_hVEGFR3: NovaScreen (NVS) Enzymatic Assay for human Vascular Endothelial Growth Factor Receptor 3 (VEGFR3) (AID 2283229). Summed up: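 Chemicals first run in duplicate at 25 uM, with actives re-tested in concentration series to a top of 50 uM. Recombinant VEGFR3 activity measured after 1 h via fluorescence with mobility-shift product separation; inhibition fitted relative to DMSO.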

In test [17] the target is human Tropomyosin Receptor Kinase A (TRKA), NTRK1 (gene 4914) (UniProt P04629). In words: NVS_ENZ_hTrkA: NovaScreen (NVS) Enzymatic Assay for human Tropomyosin Receptor Kinase A (TRKA) (AID 2283224). The method in brief:
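Compounds were screened at 25 uM in duplicate, then concentration series to a 50 uM top for those meeting threshold (e.g. 30% inhibition). Enzyme was recombinant human TrkA, incubated 1 h. Product formation was quantified by fluorescence after mobility-shift separation.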

Test [18] addresses human Rho Associated Coiled-coil Containing Protein Kinase 1 (ROCK1), ROCK1 (gene 6093) (UniProt Q13464). The test is described as follows: NVS_ENZ_hROCK1: NovaScreen (NVS) Enzymatic Assay for human Rho Associated Coiled-coil Containing Protein Kinase 1 (ROCK1) (AID 2283214). The method in brief: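 Compounds first run in duplicate at 25 uM against recombinant human ROCK1, then followed in concentration series. Kinase activity was read 1 h post-dosing by fluorescence with mobility-shift separation, as signal loss relative to DMSO.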

Test [19] has as its target human SRC Proto-Oncogene, Non-receptor Tyrosine Kinase (SRC), SRC (gene 6714) (UniProt P12931). In words: NVS_ENZ_hSRC: NovaScreen (NVS) Enzymatic Assay for human SRC Proto-Oncogene, Non-receptor Tyrosine Kinase (SRC) (AID 2283223). The method in brief:
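Compounds passing 30% inhibition at 25 uM (duplicate) were titrated to a top concentration of 50 uM. Enzyme activity read by fluorescence with mobility-shift substrate/product separation after 1 h; DMSO baseline.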

Test [20] addresses human Vascular Endothelial Growth Factor Receptor 1 (VEGFR1), FLT1 (gene 2321) (UniProt P17948). In words: NVS_ENZ_hVEGFR1: NovaScreen (NVS) Enzymatic Assay for human Vascular Endothelial Growth Factor Receptor 1 (VEGFR1) (AID 2283226). The method in brief:
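Kinase activity of recombinant human VEGFR1 was read by fluorescence after electrophoretic separation of product from substrate, 1 h post-dosing; initial duplicate single-point testing at 25 uM, followed by concentration-series follow-up, with DMSO as baseline.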

Sequence of human Sirtuin 1 (SIRT1), SIRT1 (gene 23411) (Q96EB6 whole entry, looked up): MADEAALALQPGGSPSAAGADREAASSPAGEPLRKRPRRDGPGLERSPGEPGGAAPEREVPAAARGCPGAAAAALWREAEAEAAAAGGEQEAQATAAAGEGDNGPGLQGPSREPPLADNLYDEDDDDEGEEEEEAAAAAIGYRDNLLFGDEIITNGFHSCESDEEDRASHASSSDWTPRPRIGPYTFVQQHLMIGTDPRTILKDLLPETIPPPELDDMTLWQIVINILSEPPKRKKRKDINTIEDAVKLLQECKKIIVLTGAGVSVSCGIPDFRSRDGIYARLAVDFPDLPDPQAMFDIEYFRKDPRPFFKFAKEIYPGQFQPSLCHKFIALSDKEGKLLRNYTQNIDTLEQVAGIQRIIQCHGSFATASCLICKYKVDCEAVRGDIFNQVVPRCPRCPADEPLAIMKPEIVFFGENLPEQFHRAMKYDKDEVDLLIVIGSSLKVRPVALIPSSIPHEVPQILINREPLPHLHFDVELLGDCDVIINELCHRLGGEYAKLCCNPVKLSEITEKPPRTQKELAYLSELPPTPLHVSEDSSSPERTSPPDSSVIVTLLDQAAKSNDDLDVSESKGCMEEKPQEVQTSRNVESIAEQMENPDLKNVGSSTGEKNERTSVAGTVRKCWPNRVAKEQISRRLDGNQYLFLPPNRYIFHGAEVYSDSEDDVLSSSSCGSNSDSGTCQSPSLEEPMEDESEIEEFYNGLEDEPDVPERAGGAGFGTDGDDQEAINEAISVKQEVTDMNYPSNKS
Sequence of human Protein Tyrosine Phosphatase Non-receptor Type 9 (PTPN9), PTPN9 (gene 5780) (P43378 whole entry, looked up): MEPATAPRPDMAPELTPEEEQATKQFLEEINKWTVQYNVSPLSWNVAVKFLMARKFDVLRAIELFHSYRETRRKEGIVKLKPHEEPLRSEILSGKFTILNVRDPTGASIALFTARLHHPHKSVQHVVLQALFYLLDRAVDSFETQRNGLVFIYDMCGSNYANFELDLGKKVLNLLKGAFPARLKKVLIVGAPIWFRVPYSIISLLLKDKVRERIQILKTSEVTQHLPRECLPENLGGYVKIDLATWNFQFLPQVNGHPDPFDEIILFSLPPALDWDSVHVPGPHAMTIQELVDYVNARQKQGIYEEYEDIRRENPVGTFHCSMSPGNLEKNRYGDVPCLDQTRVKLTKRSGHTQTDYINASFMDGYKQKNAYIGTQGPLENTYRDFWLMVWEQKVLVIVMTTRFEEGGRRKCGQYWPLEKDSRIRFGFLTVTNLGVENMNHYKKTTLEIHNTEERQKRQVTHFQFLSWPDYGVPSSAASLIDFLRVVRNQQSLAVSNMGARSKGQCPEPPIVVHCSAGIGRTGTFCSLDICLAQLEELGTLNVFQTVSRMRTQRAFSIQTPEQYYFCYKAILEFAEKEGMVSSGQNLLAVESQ
Sequence of Tyrosine-protein phosphatase non-receptor type 13 (Homo sapiens) (Q12923 whole entry, looked up): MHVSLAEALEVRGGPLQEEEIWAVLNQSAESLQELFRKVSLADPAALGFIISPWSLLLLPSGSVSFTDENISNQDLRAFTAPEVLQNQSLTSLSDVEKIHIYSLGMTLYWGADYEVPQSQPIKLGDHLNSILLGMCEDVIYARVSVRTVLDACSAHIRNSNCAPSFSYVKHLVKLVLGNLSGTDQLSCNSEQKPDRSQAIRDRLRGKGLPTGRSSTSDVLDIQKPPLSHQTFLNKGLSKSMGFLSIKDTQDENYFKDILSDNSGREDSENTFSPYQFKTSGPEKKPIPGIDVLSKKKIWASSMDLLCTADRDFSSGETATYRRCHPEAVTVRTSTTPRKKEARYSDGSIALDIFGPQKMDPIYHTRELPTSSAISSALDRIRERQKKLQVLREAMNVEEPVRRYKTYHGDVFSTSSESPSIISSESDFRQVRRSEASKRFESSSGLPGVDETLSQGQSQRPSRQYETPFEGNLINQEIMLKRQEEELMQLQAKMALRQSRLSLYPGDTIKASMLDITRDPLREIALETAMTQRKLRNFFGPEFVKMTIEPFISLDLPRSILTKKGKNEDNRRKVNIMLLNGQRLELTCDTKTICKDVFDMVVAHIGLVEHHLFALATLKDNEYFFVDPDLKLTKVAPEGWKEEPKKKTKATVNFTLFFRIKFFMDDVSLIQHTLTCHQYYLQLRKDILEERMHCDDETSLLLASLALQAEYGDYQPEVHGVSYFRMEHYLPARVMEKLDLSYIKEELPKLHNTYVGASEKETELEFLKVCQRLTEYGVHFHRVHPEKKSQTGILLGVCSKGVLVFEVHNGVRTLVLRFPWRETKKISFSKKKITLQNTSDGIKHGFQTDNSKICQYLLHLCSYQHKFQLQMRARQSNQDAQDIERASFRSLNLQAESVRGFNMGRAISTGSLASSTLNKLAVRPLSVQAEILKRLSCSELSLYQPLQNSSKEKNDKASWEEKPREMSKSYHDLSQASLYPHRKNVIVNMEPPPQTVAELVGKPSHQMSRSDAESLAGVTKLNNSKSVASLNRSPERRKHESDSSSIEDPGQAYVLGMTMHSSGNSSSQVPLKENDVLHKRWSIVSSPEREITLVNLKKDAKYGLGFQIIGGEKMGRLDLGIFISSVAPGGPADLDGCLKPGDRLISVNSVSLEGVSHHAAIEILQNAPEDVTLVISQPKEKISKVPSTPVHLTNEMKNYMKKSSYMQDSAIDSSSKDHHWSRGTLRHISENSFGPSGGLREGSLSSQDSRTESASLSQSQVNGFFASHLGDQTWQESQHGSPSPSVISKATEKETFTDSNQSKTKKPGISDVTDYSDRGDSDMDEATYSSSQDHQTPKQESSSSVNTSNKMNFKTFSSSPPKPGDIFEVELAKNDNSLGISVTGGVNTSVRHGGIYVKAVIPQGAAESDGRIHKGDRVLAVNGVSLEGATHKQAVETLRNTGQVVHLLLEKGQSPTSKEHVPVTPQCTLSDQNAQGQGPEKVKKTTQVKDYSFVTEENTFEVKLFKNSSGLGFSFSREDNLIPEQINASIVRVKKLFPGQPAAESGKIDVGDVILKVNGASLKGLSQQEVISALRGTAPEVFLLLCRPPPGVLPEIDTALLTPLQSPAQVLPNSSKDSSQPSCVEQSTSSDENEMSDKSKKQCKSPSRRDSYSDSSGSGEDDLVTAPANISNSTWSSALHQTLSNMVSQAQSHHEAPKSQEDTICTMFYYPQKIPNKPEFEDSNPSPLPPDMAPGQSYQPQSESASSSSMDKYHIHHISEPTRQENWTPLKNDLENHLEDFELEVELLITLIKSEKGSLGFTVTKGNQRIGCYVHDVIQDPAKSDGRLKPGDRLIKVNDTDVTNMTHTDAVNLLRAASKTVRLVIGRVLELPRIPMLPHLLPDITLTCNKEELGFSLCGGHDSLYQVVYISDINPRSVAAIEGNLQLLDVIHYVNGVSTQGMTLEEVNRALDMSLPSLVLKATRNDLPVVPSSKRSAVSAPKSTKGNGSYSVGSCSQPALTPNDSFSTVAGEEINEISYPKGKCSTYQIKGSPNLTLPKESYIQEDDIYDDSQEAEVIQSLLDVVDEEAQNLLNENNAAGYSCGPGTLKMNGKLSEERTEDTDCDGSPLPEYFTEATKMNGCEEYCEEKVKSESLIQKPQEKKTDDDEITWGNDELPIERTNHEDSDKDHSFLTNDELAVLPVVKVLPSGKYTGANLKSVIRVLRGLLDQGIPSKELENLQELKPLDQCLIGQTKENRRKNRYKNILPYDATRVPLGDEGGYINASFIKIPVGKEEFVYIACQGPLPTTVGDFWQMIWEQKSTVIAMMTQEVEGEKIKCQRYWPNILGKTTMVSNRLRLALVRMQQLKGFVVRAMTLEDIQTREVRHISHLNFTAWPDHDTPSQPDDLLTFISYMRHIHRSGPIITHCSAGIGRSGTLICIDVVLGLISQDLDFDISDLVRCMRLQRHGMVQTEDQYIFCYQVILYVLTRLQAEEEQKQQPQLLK
Sequence of human Protein Tyrosine Phosphatase Non-receptor Type 4 (PTPN4), PTPN4 (gene 5775) (P29074 whole entry, looked up): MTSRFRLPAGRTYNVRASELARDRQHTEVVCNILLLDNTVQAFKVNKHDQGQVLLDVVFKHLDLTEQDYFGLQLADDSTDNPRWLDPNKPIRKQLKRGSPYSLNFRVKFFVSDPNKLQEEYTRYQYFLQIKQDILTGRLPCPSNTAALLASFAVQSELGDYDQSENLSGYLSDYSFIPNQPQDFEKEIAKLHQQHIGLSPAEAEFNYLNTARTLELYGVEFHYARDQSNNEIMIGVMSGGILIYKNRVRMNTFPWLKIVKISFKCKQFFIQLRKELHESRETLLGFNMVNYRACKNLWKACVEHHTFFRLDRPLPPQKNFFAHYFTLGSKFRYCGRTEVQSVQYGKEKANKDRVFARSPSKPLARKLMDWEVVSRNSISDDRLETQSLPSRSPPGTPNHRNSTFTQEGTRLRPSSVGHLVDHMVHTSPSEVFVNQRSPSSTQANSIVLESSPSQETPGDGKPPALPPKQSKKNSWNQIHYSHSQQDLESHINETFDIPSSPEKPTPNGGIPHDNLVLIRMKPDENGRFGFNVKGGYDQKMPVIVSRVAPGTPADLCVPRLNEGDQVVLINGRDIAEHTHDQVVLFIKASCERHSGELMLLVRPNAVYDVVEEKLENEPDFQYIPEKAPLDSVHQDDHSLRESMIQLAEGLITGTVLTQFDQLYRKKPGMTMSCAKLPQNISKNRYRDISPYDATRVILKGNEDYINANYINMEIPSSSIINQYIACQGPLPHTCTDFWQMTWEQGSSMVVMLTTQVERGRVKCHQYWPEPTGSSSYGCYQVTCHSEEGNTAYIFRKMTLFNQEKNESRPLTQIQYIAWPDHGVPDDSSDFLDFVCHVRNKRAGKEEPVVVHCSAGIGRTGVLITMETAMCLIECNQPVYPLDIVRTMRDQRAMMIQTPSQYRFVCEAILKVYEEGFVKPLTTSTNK

On to `S=C([S-])NCCNC(=S)[S-].[Mn+2]`, for which the AC50 (usually the concentration at which the activity in the assay is half-maximal) is 831 nM (active) in test [1]; 144 nM (active) in [2]; 479 nM (active) in test [3]; 594 nM (active) in test [4]; 13.8 µM (active) in test [5]; 3.5 nM (active) in test [6]. For the same molecule, the AC50 in test [7] is 2.31 nM (active); in [8] it was 34.7 µM (active); in [9], 465 nM (active); in test [10], 6.35 µM (active); in [11] it was 8.13 µM (active); in [12], 14.1 µM (active). The values for the AC50 in test [13] and in test [14] were 15.4 µM (active) and 7.6 µM (active), respectively. In test [15], the call was inactive.
Take `CCOC(=O)c1ccc(O)cc1`: the molecule was classed as inactive in [16].
As for `CC1(C)C(C=C(Cl)Cl)C1C(=O)OCc1cccc(Oc2ccccc2)c1` (stereo not drawn), the molecule was called inactive in [12].
On to `Oc1ccc(C(c2ccc(O)cc2)C(Cl)(Cl)Cl)cc1`, for which the outcome in [2] was inactive. Moreover, the AC50 is 46.5 µM (active) in test [11], 17 µM (active) in test [12], 19.4 µM (active) in test [14] and 15 µM (active) in test [17].
As for `C=CCOC(Cn1ccnc1)c1ccc(Cl)cc1Cl` (stereo not drawn), the AC50 in test [12] is 15.1 µM (active); in [15] it was 25 µM (active).
For the molecule `O=C(O)c1ccccc1`, the molecule was called inactive in test [12].
Turning to `O=C(Nc1ccc([N+](=O)[O-])cc1Cl)c1cc(Cl)ccc1O`, the AC50 in test [4] was 18700 nM (active). Further, the result in [11] was inactive.
Take `S=C(S)NCCNC(=S)S.[Mn+2].[S-]C([S-])=NCCN=C([S-])[S-].[Zn+2]`: the AC50 in test [1] is 830 nM (active) and 1.81 µM (active); in test [2], 463 nM (active) and 603 nM (active); in test [3], 486 nM (active) and 1.35 µM (active); in [4] it was 3.5 µM (active) and 7.66 µM (active) and 4.12 µM (active); in test [5], 25 µM (active); in [6], 183 nM (active) and 38.9 nM (active). Further, the AC50 in test [7] is 419 nM (active) and 26.1 nM (active); in test [8] it was 3.57 µM (active) and 30.5 µM (active); in [9] it was 22.4 nM (active) and 4.12 µM (active); in test [10] it was 1.38 µM (active) and 1.98 µM (active); in [12] it was 4.58 µM (active); in test [13] it was 3.63 µM (active) and 4.01 µM (active) and 3.03 µM (active). The concentration at half-maximal activity (AC50) in [14] was 25 µM (active); in test [19], 1.47 µM (active); in test [17], 22.1 µM (active); in test [20] it was 7.01 µM (active); in [15] it was 1.34 µM (active); in [16], 2.42 µM (active) and 1.31 µM (active). Moreover, the outcome in test [10], in test [18], in test [12], in test [14], in test [20] and in test [15] was inactive.
`CCC(C)OC(=O)N1CCCCC1CCO` (stereo not drawn): the molecule was called inactive in test [6] and in [7].
